Laboratory results from PMC7826789 (International Journal of Molecular Sciences, 2021).

Experiments:
Conditions in all cases: Compound Concentration (nM):1000
JNK1 = system: T1, JNK1
T1 construct: gene MAPK8

JNK2 = system: T2, JNK2
T2 construct: gene MAPK9

JNK3 = system: T3, JNK3
T3 construct: gene MAPK10

KIT(A829P) = system: KIT(A829P)
KIT(D816H) = system: KIT(D816H)
KIT(D816V) = system: KIT(D816V)
KIT(L576P) = system: KIT(L576P)
KIT(V559D) = system: KIT(V559D)
KIT(V559D,T670I) = system: KIT(V559D,T670I)
KIT(V559D,V654A) = system: KIT(V559D,V654A)
KIT-autoinhibited = system: KIT-autoinhibited
KIT = system: KIT
LATS1 = system: LATS1
LATS2 = system: LATS2
LCK = system: LCK
LIMK1 = system: LIMK1
LIMK2 = system: LIMK2
LKB1 = system: T4, LKB1
T4 construct: gene STK11

LOK = system: T5, LOK
T5 construct: gene STK10

LRRK2(G2019S) = system: LRRK2(G2019S)
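Also: KINOMEscan scanMAX binding as percent activity remaining versus control; lower means stronger binding.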

Structure (SMILES)	Percent Control (JNK1) [%]	Percent Control (JNK2) [%]	Percent Control (JNK3) [%]	Percent Control (KIT(A829P)) [%]	Percent Control (KIT(D816H)) [%]	Percent Control (KIT(D816V)) [%]	Percent Control (KIT(L576P)) [%]	Percent Control (KIT(V559D)) [%]	Percent Control (KIT(V559D,T670I)) [%]	Percent Control (KIT(V559D,V654A)) [%]	Percent Control (KIT-autoinhibited) [%]	Percent Control (KIT) [%]	Percent Control (LATS1) [%]	Percent Control (LATS2) [%]	Percent Control (LCK) [%]	Percent Control (LIMK1) [%]	Percent Control (LIMK2) [%]	Percent Control (LKB1) [%]	Percent Control (LOK) [%]	Percent Control (LRRK2(G2019S)) [%]
O=C(Nc1n[nH]c2nc(-c3ccc(O)cc3)c(Br)cc12)C1CC1 [SB-725317]	35	85	80	100	100	94	56	71	100	96	86	84	100	94	83	100	100	100	95	96
Cl.O=C(Nc1ccc(Oc2ccc3[nH]c(NC(=O)c4ccco4)nc3c2)cc1)Nc1cc(C(F)(F)F)ccc1F [GW683134A]	85	86	100	15	96	48	0	0	2.3	10	83	0.4	100	97	6.3	76	84	87	0.1	66
Cc1cc(O)cc(C)c1/C=C/c1cncc(C(N)=O)c1 [GW435821X]	84	100	100	92	65	90	4.4	1	100	95	77	2.1	100	96	25	100	100	100	100	74
CN1CCN(C(=O)c2ccc(NC(=O)Nc3ccc(N(C)c4ccnc(Nc5ccc(CS(C)(=O)=O)cc5)n4)cc3)cc2)CC1.Cl [GW830263A]	5.5	19	8.6	0	27	23	0	0	0.1	9.1	35	0	68	59	85	61	43	76	0.4	71
NS(=O)(=O)c1ccc(Nc2ncc(-c3ccccc3)o2)cc1 [GW572399X]	64	100	99	92	100	100	37	26	92	100	31	30	100	100	100	100	100	87	100	78
COc1cccc(-c2c[nH]c3c(N/N=C/c4ccncc4)ncnc23)c1 [GW814408X]	99	97	90	27	12	9.8	2.1	1.7	12	33	38	5	100	89	7.5	100	84	88	100	89
CC(C)COC(=O)c1ccc2c(c1)/C(=C/Nc1ccc(S(N)(=O)=O)cc1)C(=O)N2 [GW416981X]	44	65	71	53	20	22	57	100	100	100	85	100	100	91	100	100	100	100	100	36
CN(C)c1cc2c(Nc3ccc4c(cnn4Cc4ccccc4)c3)ncnc2cn1 [GW282974X]	87	92	82	70	62	90	100	100	96	100	100	100	100	65	77	100	–	100	20	93
CN(C)CCNC(=O)Nc1ccc(N(C)c2ccnc(Nc3ccc(CS(C)(=O)=O)cc3)n2)cc1.Cl [GW830900A]	43	65	55	31	45	52	0	0	14	72	59	0.1	92	88	93	85	100	83	14	76
COc1cc(C=NNc2ncnc3c2cnn3-c2ccccc2)ccc1O [GW513184X]	99	94	82	100	84	40	17	35	65	74	100	42	90	100	34	100	100	69	100	100
